Results taken from the supplement of paper PMC10981050.
“And” between values parts separate entries of the source, which are not always exact repeats. Equal entries are not always repeated. Structures can show the parent of a compound that is named as a salt.

How the values were obtained:
Test in all cases: cell viability relative to vehicle control; higher = less cytotoxic
Conditions in all cases: 10 µM
K562 = system: K562
How it was run: (§1)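 Four leukaemia lines, as CRISPR-edited mutant clones and isogenic wild-type clones, were tested against Selleck bioactive, kinase and epigenetic probe libraries after removal of identity-inconsistent compounds. Cells were exposed to a single 10 µM dose for 48 h, and CellTiter-Glo luminescence was then read. Viability was calculated relative to the on-plate vehicle control.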

MARIMO = system: MARIMO
How it was run: as §1

MOLM14 = system: MOLM14
How it was run: as §1

OCI-AML2 = system: OCI-AML2
How it was run: as §1

Compound | cell viability (K562; SRSF2 genotype: SRSF2 P95H/wt) | cell viability (K562; SRSF2 genotype: SRSF2 wt/wt) | cell viability (MARIMO; SRSF2 genotype: SRSF2 P95H/wt) | cell viability (MARIMO; SRSF2 genotype: SRSF2 wt/wt) | cell viability (MOLM14; SRSF2 genotype: SRSF2 P95H/wt) | cell viability (MOLM14; SRSF2 genotype: SRSF2 wt/wt) | cell viability (OCI-AML2; SRSF2 genotype: P95H/wt) | cell viability (OCI-AML2; SRSF2 genotype: wt/wt)
CNCc1cc(-c2ccccc2F)n(S(=O)(=O)c2cccnc2)c1 [Vonoprazan Fumarate (TAK-438)] | 94.5% and 98% | 94.2% | 85.5% | 89.8% | 93% | 91.3% | 97.1% | 85.7%
COc1cc2c3cc1Oc1c(OC)c(OC)cc4c1[C@@H](Cc1ccc(O)c(c1)Oc1ccc(cc1)C[C@@H]3N(C)CC2)N(C)CC4 [Berbamine] | 62.8% and 49.4% | 57.5% | 72.7% | 67.2% | 72.8% | 67.6% | 39.3% | 54.9%
Cc1nc2n(c(=O)c1CCN1CCC(c3noc4cc(F)ccc34)CC1)CCCC2 [Risperidone (Risperdal)] | 93.6% and 101% | 93.5% | 94% | 99.2% | 100% | 98.2% | 98.8% | 99%
C=C(C)C1CC=C(C)CC1 (single isomer, unassigned; (+)) [(+)-Dipentene] | 114% and 103% | 116% | 104% | 108% | 110% | 108% | 109% | 115%
CN1C(C(=O)Nc2ccccn2)=C(O)c2sccc2S1(=O)=O [Tenoxicam(Mobiflex)] | 105% and 103% | 102% | 107% | 112% | 98.4% | 106% | 95.5% | 105%
CCN(Cc1ccncc1)C(=O)C(CO)c1ccccc1 (stereo not drawn) [Tropicamide] | 102% and 103% | 108% | 107% | 103% | 97.7% | 106% | 109% | 116%
Cc1ccc(C(=O)Nc2ccc(Oc3cc4cnn(C)c4cc3-c3cn[nH]c3)c(F)c2)c(=O)n1-c1ccc(F)cc1 | 82.9% and 87.4% | 87.2% | 88.5% | 103% | 8.56% | 12.4% | 27.6% | 31.6%
O=C(O)c1cc2cccc([N+](=O)[O-])c2[nH]1 | 103% and 105% | 103% | 98.9% | 107% | 106% | 101% | 111% | 111%
O=C(Nc1cc(Cl)cc(Cl)c1O)c1c(O)c(Cl)cc(Cl)c1Cl [Oxyclozanide] | 96% and 91.7% | 97.8% | 97.2% | 108% | 99.1% | 103% | 102% | 99.9%
CO[C@H]1/C=C/O[C@@]2(C)Oc3c(C)c(O)c4c(O)c(c(/C=N/N5CCN(C6CCCC6)CC5)c(O)c4c3C2=O)NC(=O)/C(C)=C\C=C\[C@H](C)[C@H](O)[C@@H](C)[C@@H](O)[C@@H](C)[C@H](OC(C)=O)[C@@H]1C [Rifapentine] | 87.7% and 92.5% | 87.4% | 78.3% | 109% | 56.2% | 67% | 56.1% | 57.2%
CC(C)c1cc2c(cc1S(=O)(=O)O)[C@@]1(C)CCC[C@@](C)(C(=O)O)[C@@H]1CC2 [Ecabet sodium] | 95.2% and 96.4% | 105% | 96.6% | 101% | 97% | 99.7% | 105% | 91.8%
Cc1ccc(NC(=O)C2(c3ccc4c(c3)OC(F)(F)O4)CC2)nc1-c1cccc(C(=O)O)c1 [VX-809 (Lumacaftor)] | 108% and 106% | 112% | 115% | 113% | 109% | 106% | 106% | 122%
C[Si](C)(C)CCOCn1ccc2c(-c3cn[nH]c3)ncnc21 | 98.4% and 99.6% | 109% | 98.6% | 106% | 95.9% | 106% | 100% | 99%
Cc1cc(Nc2cc(Cl)nc(Oc3ccc([N+](=O)[O-])cc3)n2)n[nH]1 [Autophinib] | 30.5% and 32.9% | 31.3% | 33.4% | 53.3% | 29.9% | 14.5% | 50% | 47.9%
COc1cc2c(cc1OC)[C@@H](Cc1ccc(O)c(Oc3cc4c(cc3OC)CCN(C)[C@@H]4Cc3ccc(O)cc3)c1)N(C)CC2 [Liensinine] | 86.6% and 83% | 78.5% | 63.3% | 74.6% | 69.1% | 83.3% | 63.2% | 59.9%
O=C(O)/C=C/c1ccc(O)c(O)c1 [Caffeic acid] | 99.1% and 100% | 94.3% | 94.2% | 105% | 97.7% | 101% | 76.2% | 92.7%
C/C=C(/C)C(=O)O[C@H]1Cc2cc3ccc(=O)oc3cc2OC1(C)C [Decursinol angelate] | 83.2% and 91.7% | 81.8% | 75% | 82.4% | 83.1% | 89.4% | 71.1% | 77.8%
CCN(CC)CCNC(=O)c1c(C)[nH]c(/C=C2\C(=O)Nc3ccc(F)cc32)c1C [Sunitinib Malate] | 17.8% and 22.7% | 12.7% | 18.5% | 19.4% | 0.31% | 0.38% | 0.42% | 1.47%
Fc1ccc(Cl)cc1-c1nc(Nc2ccncc2)c2nccnc2n1 | 86.8% and 88.9% | 79.9% | 92.1% | 104% | 108% | 96% | 104% | 103%
O=C(/C=C/c1cncc(F)c1)c1c(-c2ccccc2)c2cc(Cl)ccc2[nH]c1=O | 6.82% and 5.38% | 2.2% | 3.3% | 0.38% | 0.08% | 0.04% | 0.13% | 0.16%
CC(=O)/N=c1/sc(S(N)(=O)=O)nn1C [Methazolamide] | 109% and 102% | 95.2% | 106% | 111% | 98.5% | 102% | 100% | 105%

Compound | cell viability (K562; SRSF2 genotype: SRSF2 P95H/wt) | cell viability (K562; SRSF2 genotype: SRSF2 wt/wt) | cell viability (MARIMO; SRSF2 genotype: SRSF2 P95H/wt) | cell viability (MARIMO; SRSF2 genotype: SRSF2 wt/wt) | cell viability (MOLM14; SRSF2 genotype: SRSF2 P95H/wt) | cell viability (MOLM14; SRSF2 genotype: SRSF2 wt/wt) | cell viability (OCI-AML2; SRSF2 genotype: P95H/wt) | cell viability (OCI-AML2; SRSF2 genotype: wt/wt)
COc1cccc(/C=N/N(C(=O)C(F)(F)F)c2ccc(C)cc2C)c1 | 90.5% and 95.3% | 99.8% | 83.5% | 102% | 98.5% | 105% | 101% | 106%
COc1cc(CO)cc(OC)c1O [4-Hydroxy-3,5-dimethoxybenzyl alcohol] | 106% and 98.2% | 100% | 102% | 107% | 99.7% | 102% | 108% | 105%
C[C@H](CCC(=O)O)[C@H]1CC[C@H]2[C@@H]3[C@@H](O)C[C@@H]4C[C@H](O)CC[C@]4(C)[C@H]3CC[C@]12C [Ursodiol (Actigal Urso)] | 95.3% and 97.4% | 96.6% | 103% | 98.9% | 99.4% | 100% | 98.1% | 99.7%
CCCCc1oc2ccccc2c1C(=O)c1cc(I)c(OCCN(CC)CC)c(I)c1 [Amiodarone HCl] | 70.3% and 74.5% | 69.9% | 52.3% | 58.6% | 54.8% | 62.7% | 42.8% | 48.5%
C[C@@H](O[C@H]1OCCN(Cc2nn(P(=O)(O)O)c(=O)[nH]2)[C@H]1c1ccc(F)cc1)c1cc(C(F)(F)F)cc(C(F)(F)F)c1 [Fosaprepitant dimeglumine salt] | 52.4% and 55.7% | 57% | 53.1% | 52.6% | 60.9% | 65% | 52.4% | 58%
CC(C)Oc1ccc(-c2nn([C@@H](C)c3oc4ccc(F)cc4c(=O)c3-c3cccc(F)c3)c3ncnc(N)c23)cc1F | 89.1% and 94.3% | 87.6% | 84.8% | 94.9% | 77% | 71.8% | 67.4% | 72.3%
C[N+]12CCc3cc4c(cc3C1(O)Cc1ccc3c(c1C2)OCO3)OCO4 (stereo not drawn) [Hydroprotopine] | 94.4% and 93.5% | 89.5% | 84.6% | 91.9% | 91.2% | 98.8% | 96.3% | 99%
CC1Cc2ccccc2N1NC(=O)c1ccc(Cl)c(S(N)(=O)=O)c1 (stereo not drawn) [Indapamide (Lozol)] | 108% and 105% | 103% | 106% | 105% | 106% | 106% | 114% | 104%
COc1ccc(S(=O)(=O)NCc2ccc(C(=O)NCCc3ccc(Cl)cn3)cc2)cc1 | 83.3% and 86.3% | 81.6% | 84.3% | 105% | 83.4% | 90.9% | 92.7% | 104%
COCCOC(=O)C1=C(C)NC(C)=C(C(=O)OC/C=C/c2ccccc2)C1c1cccc([N+](=O)[O-])c1 (stereo not drawn) [Cilnidipine] | 87.1% and 86.8% | 81.2% | 88.1% | 98.1% | 78.8% | 81.6% | 78.9% | 74.5%
COC1CCN(C(=O)c2cc(Cc3n[nH]c(=O)c4ccccc34)ccc2F)CC1 | 78.6% and 83.8% | 86% | 81.5% | 97.1% | 57.9% | 34.7% | 51.2% | 62.1%
CN(C/C=C/C#CC(C)(C)C)Cc1cccc2ccccc12 [Terbinafine] | 99.7% and 97.5% | 103% | 96.2% | 108% | 104% | 105% | 105% | 110%
CN1C(=O)[C@@H](NC(=O)c2cc(Cc3ccccc3)on2)COc2ccccc21 | 105% and 100% | 105% | 98.9% | 102% | 110% | 110% | 99.6% | 99.8%
C[N+]1(C)CCC(=C(c2ccccc2)c2ccccc2)CC1 [Diphemanil Methylsulfate] | 92.5% and 98% | 96.6% | 101% | 106% | 99% | 98.6% | 99.8% | 101%
Cc1cn([C@H]2C[C@H](O)[C@@H](CO)O2)c(=O)[nH]c1=O [Thymidine] | 98.3% and 88% | 98.2% | 96.6% | 102% | 92.5% | 99.7% | 91.8% | 99.9%
COc1ccc(CC(=O)O)cc1OC [Homoveratrumic acid] | 92% and 79.3% | 85.9% | 89.2% | 98.9% | 89.3% | 92.8% | 88.2% | 99%
CC1C(=O)OC2C(O)C34C5CC(C(C)(C)C)C36C(OC(=O)C6O)OC4(C(=O)O5)C12O (stereo not drawn) [Ginkgolide B] | 110% | 114% | 111% | 109% | 107% | 109% | 113% | 105%
O=C(c1ccc(C(=O)N2CCC(N3CCCC3)CC2)c(Nc2ccccc2)c1)N1CCC(N2CCCC2)CC1 | 94.7% and 87.5% | 84.1% | 81.1% | 92.7% | 89% | 89.4% | 93.8% | 89.4%
C[C@@H]1CC(=O)c2c(ccc3c2C(=O)c2cccc(O)c2C3=O)C1 | 77.9% and 93.8% | 94.6% | 67.6% | 57.6% | 53.9% | 68.5% | 43.4% | 43.6%
COC(=O)C1=C(C)NC(C)=C(C(=O)OCCN(C)Cc2ccccc2)C1c1cccc([N+](=O)[O-])c1 (stereo not drawn) [Nicardipine HCl] | 79.8% and 89.1% | 80.5% | 81.8% | 91.3% | 87.9% | 81.1% | 85.8% | 85%
